The values that follow come from PubChem BioAssay.

Each structure is given as a SMILES string. “And” between values parts separate entries of the source, which are not always exact repeats. Equal entries are not always repeated. The source made the active and inactive calls.

Test [1] has as its system XIP peptide (Xip251-270) binding. Kind of test: XIP fragment 251-270 binding compounds – biochemical, small-molecule microarray, fluorescence 635/667 nm, 0.1 µg/mL protein, primary screen (AID 1182). As to conditions: fluorescent protein binding, 635 nm, higher = more signal, called active from +8 up or from −8 down.
For test [2], the system named is XIP peptide (Xip251-270). Kind of test: compounds binding XIP fragment 251-270 – biochemical, small-molecule microarray, fluorescence 635/667 nm, 0.5 µg/mL protein, primary screen (AID 1183). Conditions: fluorescence 635 nm, higher = more signal.
Test [3] is described as follows: blood-stage malaria parasite viability loss – strain 3D7, DAPI fluorescence, 100 nL, primary screen (AID 1184).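 Also: parasites grown inside human red blood cells in medium with human serum.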 Conditions: P. falciparum 3D7 growth, 3 d, higher = more signal.
In test [4] the target is Homeobox protein Hox-A13 (Mus musculus) (UniProt Q62424). As to the kind of experiment: disruptors of Hoxa13 oligonucleotide interaction – biochemical, fluorescence polarization, labeled oligonucleotide, primary screen (AID 1185). As to conditions: Hoxa13:DNA binding, 15 min, higher = more signal, called active from +8 up or from −8 down. A general note: In fluorescence polarisation assays a small probe gives low polarisation when free and higher when bound to something large.
Chain of Homeobox protein Hox-A13 (Mus musculus) (Q62424 whole entry, looked up): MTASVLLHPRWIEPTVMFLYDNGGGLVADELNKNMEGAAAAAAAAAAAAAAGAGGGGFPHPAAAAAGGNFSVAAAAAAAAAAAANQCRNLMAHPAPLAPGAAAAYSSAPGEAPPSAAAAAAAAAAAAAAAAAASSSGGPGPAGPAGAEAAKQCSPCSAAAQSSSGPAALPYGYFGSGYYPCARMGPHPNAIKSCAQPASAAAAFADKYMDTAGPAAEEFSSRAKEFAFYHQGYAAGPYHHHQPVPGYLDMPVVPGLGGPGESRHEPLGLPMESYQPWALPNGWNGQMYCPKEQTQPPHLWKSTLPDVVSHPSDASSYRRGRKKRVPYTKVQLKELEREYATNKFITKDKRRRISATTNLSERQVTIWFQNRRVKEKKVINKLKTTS

For the compound `CC(C)=NOCc1ccc(-c2cn([C@@H]3COC[C@H]3O)nn2)cc1`, the values for the composite z-score in test [1] and in test [2] were 0.364 (inactive) and -0.149, respectively. Besides, the z-score in test [3] is 1.76; in test [4] it was -0.221 (inactive).
`CO[C@@H]1COC(=O)CC=C[C@H](C)[C@@H](NS(=O)(=O)c2ccc(C)cc2)COC(=O)CC=C[C@@H]1C`: the composite z-score in test [1] is 1.11 (inactive) and 0.147 (inactive); in test [2], 0.77 and 0.481. Moreover, the z-score in test [3] was 0.707 and -0.283; in test [4], -1.05 (inactive) and -2.69 (inactive).
In the case of `CCN1C(=O)[C@H]2[C@H]3[C@H](O)[C@H](O)CC(=NOC)[C@@H]3CC[C@H]2C1=O`, the figures for the composite z-score in test [1] and in test [2] were -0.397 (inactive) and 0.774, respectively. The z-score in test [3] is 0.638; in test [4] it was 1.98 (inactive).
Turning to `O=c1n(-c2ccccc2)c(=O)n2n1CC[C@@H]1C(=NOC[C@@H](O)COCc3ccco3)[C@H]3O[C@H]3[C@@H](O)[C@@H]12`, the composite z-score was 0.0643 (inactive) and 0.158 (inactive) in test [1]; 0.0433 and -0.0465 in test [2]. Also, the z-score in test [3] is -1.77 and -0.681; in test [4], -0.683 (inactive) and -1.44 (inactive).
`COC(=O)C1=C2N(Cc3ccccc3)C(C)=C(C(=O)OC)[C@@H](c3ccccc3)N2C(=O)[C@](O)(C(=O)OC)C1`: the composite z-score is 0.109 (inactive) and 0.0955 (inactive) in test [1]; 0.23 and 0.64 in test [2]. Further, the z-score in test [3] was 0.166 and -0.0932; in test [4], -5.1 (inactive) and -1.13 (inactive).
Turning to `CO[C@H]1COC(=O)CC=C[C@@H](C)COC(=O)[C@H](CCSC)NC(=O)CC=C[C@@H]1C`, the composite z-score in test [1] is 0.218 (inactive) and 0.322 (inactive); in test [2], 0.421 and 0.562. For the same compound, the z-score in test [3] is -1.51 and -0.356; in test [4], -0.947 (inactive) and -0.902 (inactive).
As for `CC(C)=NOC[C@@H](O)COCc1ccco1`, the composite z-score is -0.651 (inactive) in test [1] and 0.258 in test [2]. Besides, the z-score was 0.814 in test [3] and -1.15 (inactive) in test [4].
The like results for `CC(C)CON=C1C[C@@H](O)[C@@H](O)[C@@H]2[C@@H]3C(=O)N(c4cccc(Oc5ccccc5)c4)C(=O)[C@@H]3CC[C@H]12` were, in that order, 0.0483 (inactive), 0.741, -0.638 and 0.875 (inactive).
For `CO[C@H]1COC(=O)CC=C[C@@H](C)COC(=O)[C@@H](OCc2ccccc2)C=C[C@@H]1C` the same measures were -0.147 (inactive), -0.106, 0.56 and -0.383 (inactive).
For `CC(C)=NO[C@@H](C)c1cc(-c2c(C)cc(C)cc2C)no1` the same measures were -0.386 (inactive), 0.303, -0.876 and 0.387 (inactive).
For `CO[C@@H]1C=CCC(=O)N2CCC[C@H]2C(=O)OC[C@H](C)C(=O)OC[C@H]1C`, the composite z-score is 0.28 (inactive) in test [1] and 0.612 in test [2]. For the same compound, the values for the z-score in test [3] and in test [4] were 0.471 and -0.499 (inactive), respectively.
The like results for `CO[C@H]1COC(=O)[C@H](C)NC(=O)CC=C[C@@H](C)[C@H](OC)COC(=O)CC=C[C@@H]1C` were, in that order, 0.195 (inactive), 0.394, 0.459 and -0.298 (inactive).
For `CC(C)C(=O)N[C@@H]1CCCN1C(=O)C=Cc1ccccc1` the same measures were 0.36 (inactive), 0.473, 1.99 and -1.68 (inactive).
For the compound `COC(=O)CC=C[C@@H](C)[C@@H](CO)NS(=O)(=O)c1ccc(C)cc1`, the composite z-score in test [1] is -0.468 (inactive) and 0.212 (inactive); in test [2] it was 0.169 and 0.315. Moreover, the z-score was -0.106 and 0.0276 in test [3]; 0.0308 (inactive) and -1.12 (inactive) in test [4].
As for `CCCC[C@@H]1CN2[C@@H](CC[C@@H](C)[C@@H]2c2ccc(Br)cc2)C(=O)O1`, the composite z-score was 0.177 (inactive) and 0.122 (inactive) in test [1]; 0.712 and 0.647 in test [2]. Further, the z-score in test [3] was 0.524 and 0.888; in test [4], -3.5 (inactive) and -2.53 (inactive).
For the compound `COC(=O)C1=C(C)N(Cc2ccccc2)[C@]23O[C@](C(=O)OC)(C(=O)N2[C@@H]1c1ccccc1)[C@@H](c1ccccc1)[C@@H]3C(=O)c1ccccc1`, the composite z-score in test [1] is 0.114 (inactive) and 0.416 (inactive); in test [2], -0.0935 and 0.0333. Besides, the z-score in test [3] is -0.362 and 0.318; in test [4] it was -0.11 (inactive) and -0.0833 (inactive).
As to `CCN1C(=O)[C@H]2[C@H]3[C@H](O)[C@H](O)CC(=NOC[C@@H](O)COCc4ccco4)[C@@H]3CC[C@H]2C1=O`, the composite z-score in test [1] was -0.24 (inactive) and 1.01 (inactive); in test [2], 0.232 and 0.595. In addition, the z-score in test [3] was 0.0479 and -0.919; in test [4], -0.849 (inactive) and -2.85 (inactive).
Turning to `COC(=O)C1=C(C)N(Cc2ccccc2)C2=C3C(=O)N(C)C(=O)[C@@H]3[C@@](O)(C(=O)OC)C(=O)N2[C@@H]1c1ccccc1`, the composite z-score in test [1] was 0.214 (inactive) and -0.566 (inactive); in test [2] it was 0.0447 and 0.0893. In addition, the z-score in test [3] is 0.557 and 0.251; in test [4] it was -1.2 (inactive) and -0.234 (inactive).
